# Reference: paper PMC4336329 (PLoS ONE, 2015)
# The campaign covered roughly 310,000 compounds. About 14,000 (4.5%) showed an effect of 50% or more. Effects have a minus sign here. Many of the other results were omitted from the sample, so strong results are more common in it than they were.
# Biological target: human ether-à-go-go-related gene (hERG) potassium channel (human, UniProt Q12809)
# Assay: primary screen, population patch clamp on CHO cells stably expressing hERG; higher = less effect of the substance
# 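Note: peak tail current of the secondary pulse compared with the same well before compound.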
# Chain of human ether-à-go-go-related gene (hERG) potassium channel (Q12809 whole entry, looked up): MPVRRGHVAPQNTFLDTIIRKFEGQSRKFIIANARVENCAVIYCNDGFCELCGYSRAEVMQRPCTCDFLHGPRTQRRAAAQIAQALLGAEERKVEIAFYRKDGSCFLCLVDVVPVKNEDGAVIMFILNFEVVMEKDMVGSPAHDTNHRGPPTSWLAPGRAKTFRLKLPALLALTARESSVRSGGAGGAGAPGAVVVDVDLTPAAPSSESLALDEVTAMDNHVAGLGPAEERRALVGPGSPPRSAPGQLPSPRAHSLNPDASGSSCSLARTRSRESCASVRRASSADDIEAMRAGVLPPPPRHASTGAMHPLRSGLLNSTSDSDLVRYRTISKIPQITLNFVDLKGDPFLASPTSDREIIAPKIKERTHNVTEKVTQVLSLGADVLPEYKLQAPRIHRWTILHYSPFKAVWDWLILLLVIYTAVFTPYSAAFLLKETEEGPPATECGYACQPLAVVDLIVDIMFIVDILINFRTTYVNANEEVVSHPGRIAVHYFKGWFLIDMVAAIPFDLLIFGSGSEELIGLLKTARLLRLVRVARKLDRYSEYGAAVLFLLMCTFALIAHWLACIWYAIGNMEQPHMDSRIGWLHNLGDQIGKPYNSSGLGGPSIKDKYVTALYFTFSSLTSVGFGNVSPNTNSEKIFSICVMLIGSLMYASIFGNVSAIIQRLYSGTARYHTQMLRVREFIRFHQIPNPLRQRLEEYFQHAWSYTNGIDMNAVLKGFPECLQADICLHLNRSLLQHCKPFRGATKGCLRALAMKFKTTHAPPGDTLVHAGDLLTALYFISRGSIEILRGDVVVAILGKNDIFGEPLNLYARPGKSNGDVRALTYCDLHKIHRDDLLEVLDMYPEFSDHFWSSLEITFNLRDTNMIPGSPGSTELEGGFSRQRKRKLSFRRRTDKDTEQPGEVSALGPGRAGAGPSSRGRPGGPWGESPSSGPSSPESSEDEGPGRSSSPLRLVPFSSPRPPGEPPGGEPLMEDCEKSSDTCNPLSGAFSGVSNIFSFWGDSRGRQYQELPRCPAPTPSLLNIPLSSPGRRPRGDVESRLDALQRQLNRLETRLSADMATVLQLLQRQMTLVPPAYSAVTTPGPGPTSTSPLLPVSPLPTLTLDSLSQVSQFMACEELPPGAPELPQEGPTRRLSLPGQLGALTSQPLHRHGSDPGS
row,Structure (SMILES),"hERG current change (%, negative = inhibition) at 10uM [%]"
1,O=C(CSc1nc(=O)n2ccccc2n1)NCCc1ccccc1,-1.36
2,C/C=C/c1ccc(OCCCCN2CCC(C)CC2)c(OC)c1,-68.1
3,S=c1[nH]nc(Nc2cccc3ccccc23)s1,16.3
4,Nc1nonc1-n1nnc(C(=O)N/N=C/c2ccc(Br)cc2)c1CSC1=NCCS1,-3.36
5,COc1cc(/C=C(\C#N)c2nn(CCO)c(N)c2C#N)cc(OC)c1OC,12.5
6,CC1CCCCN1C(=O)c1cc2nc(-c3ccccc3)cc(-c3ccccc3)n2n1 (stereo not shown),-14.5
7,COc1ccccc1NC(=O)c1cc(OC)c(OC)cc1[N+](=O)[O-],4.44
8,O=S(=O)(Cc1ccccc1)NCC1CCCN(Cc2ccc(F)c(F)c2)C1 (stereo not shown),-44.2
9,CCCC(=O)n1nc(-c2ccco2)nc1SCc1ccccc1,0.232
10,C[n+]1ccccc1C1CCCC/C1=N\Nc1ccc([N+](=O)[O-])cc1[N+](=O)[O-].[I-] (stereo not shown),-11.8
11,COc1cccc(CN2CCC(C(=O)N3CCC(C)CC3)CC2)c1.O=C(O)C(=O)O,-11
12,O=C(Nc1ccccc1)C1=C[C@@H](c2ccccc2)C[C@@H](OCc2ccc(CO)cc2)O1,2.2
13,COc1ccc(-c2nc(CN3CCC(C(=O)NC4CCN(Cc5ccccc5)CC4)CC3)c(C)o2)cc1OC,1.67
14,O=C(CSc1nc2ccccc2c(=O)[nH]1)N1CCN(c2ccccc2F)CC1,9.44
15,Cc1cccc(N2CCN(C(=O)CSCc3c(C)noc3C)CC2)c1C,-14.9
16,CCc1ccc2[nH]c(=O)c(CN(CCN(C)C)C(=O)Nc3ccccc3OC)cc2c1,-64.7
17,CC(C)NC(=S)N(CCc1ccncc1)C(C)C,17.3
18,COc1ccccc1N1CCN(C(=O)CN2C(=O)c3ccccc3C2=O)CC1,11.9
19,COc1cccc(NC(=O)CN2CCN(S(=O)(=O)c3ccc(F)cc3)CC2)c1,-23.1
20,COc1cc(CN2CCC(C(=O)N3CCN(c4ccccc4F)CC3)CC2)cc(OC)c1OC.O=C(O)C(=O)O,-22.6
21,COc1ccc(NC(=O)c2nc(C)n(-c3ccc([N+](=O)[O-])cc3)n2)cc1,-44.9
22,COc1ccc(CCNC(=O)c2cc3c(=O)n4cccc(C)c4nc3n(CC3CCCO3)c2=N)cc1 (stereo not shown),-75.2
23,Cc1cc(C)c(NC(=O)C2CCCN2CCOC(=O)c2cccc([N+](=O)[O-])c2)c(C)c1.Cl (stereo not shown),-63.2
24,O=C(CNC(=O)c1cccnc1)N/N=C/c1cccnc1,8.4
25,CC(=O)Nc1nnc(COc2ccc(Cl)cc2)s1,30.7
26,CCOc1ccc(NC(=O)CSc2nnc(Cn3c(=O)sc4ccccc43)n2C)cc1,-4.3

row,Structure (SMILES),"hERG current change (%, negative = inhibition) at 10uM [%]"
1,O=C(CC1CCCC1)Nc1cc(S(=O)(=O)N2CCOCC2)ccc1O,4.05
2,Cc1ccc(NC(=O)Cn2ccc([N+](=O)[O-])n2)cc1C,14.2
3,COc1ccc(C(=O)N/C(=C\c2cn(C)c3ccccc23)C(=O)NCCCN2CCOCC2)cc1,4.94
4,CC(=O)Nc1ccc(C(=O)NNC(=O)c2ccccc2-n2cccc2)cc1,6.54
5,COCC(=O)NCCNc1nc2ccc(C)cc2cc1C,-24.9
6,COc1ccccc1NC(=O)c1nnn(CC(=O)Nc2cc(C)cc(C)c2)c1N,17
7,Cc1ccc(C(=O)OCC(=O)NC(=O)NCc2ccccc2)cc1C,7.95
8,CSc1sc(-c2nnc(SCC(=O)Nc3ccccc3)n2C)c2c1C=CCC2,-2.35
9,O=C(O)CSCC(=O)Nc1ccc(C(=O)O)cc1,12.5
10,COc1ccc(-c2cn3c(C)c(C(=O)N4CCN(c5ccc(F)cc5)CC4)sc3n2)cc1,1.07
11,O=C1N=C(N2CCOCC2)S/C1=C/c1ccc(-c2ccc(F)cc2)o1,2.43
12,COc1ccccc1CN(C)C(=O)C(c1ccccc1)c1ccccc1,-2.32
13,CCCCCCCCN1C(=O)N(C)C(N(O)C(=O)NC)C1(C)C (stereo not shown),8.37
14,CCOc1ccccc1CN1CCCC(CNS(=O)(=O)c2ccc(OC)cc2)C1 (stereo not shown),-63.7
15,CC(C)CCC(CCNCc1ccccn1)c1ccc(Cl)cc1 (stereo not shown),-80.4
16,Nc1nc(CN2CCN(C(c3ccccc3)c3ccccc3)CC2)nc(Nc2ccccc2)n1,-18.4
17,CCCc1ccc(OCc2ccc(C(=O)N3CCN(c4ccccn4)CC3)o2)c(OC)c1,-56.5
18,COc1ccc(Cl)cc1C(=O)NNC(=O)CSc1nnnn1C,9.95
19,Cc1ccc(OCCCCN2CCc3ccccc3C2)cc1.Cl,-34.9
20,Cc1ccc(C(CNS(=O)(=O)c2ccc(Cl)cc2)N2CCN(C)CC2)cc1 (stereo not shown),-72.8
21,CSc1cccc(NC(=O)CN(C)S(=O)(=O)c2ccc(C)cc2)c1,-32.8
22,COC(=O)C1=C(N)Oc2cc(N(C)C)ccc2C1c1ccccc1OC (stereo not shown),-84.3
23,CC(C)(C)c1ccc2c(c1)OC(C(=O)N/N=C/c1ccc([N+](=O)[O-])o1)CO2 (stereo not shown),-39.2
24,CC(=O)c1cccc(NC(=O)C(CC(C)C)NC(=O)C2CCCCC2)c1 (stereo not shown),-4.77
25,COc1ccc(S(=O)(=O)N2CCOCC2)cc1NC(=O)CCc1nc2ccccc2c(=O)[nH]1,21.5
26,CCOC(=O)C1CCCCN1Cc1ccc(C(F)(F)F)cc1 (stereo not shown),7.75
